Compound activity: PubChem BioAssay, National Center for Advancing Translational Sciences (NCATS)
EPAC2 agonist: agonists of human EPAC2 (RAPGEF4). Q8WZA2. Potency, µM (doses to about 154 µM), for inactives: at the highest dose activation, hits mostly activators. actives 0.079% (n = 360,000). EPAC2 activation, biochemical qHTS; response scale: 100% = 6.5 mM cAMP response; note: nearly all actives have a fitted effect of over 50% in size
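EPAC2 (100 nM) mixed with Rap1B loaded with BODIPY-GDP (250 nM) plus 50 uM unlabeled GDP; compounds pinned in, 5 min RT, then read every 5 min for 30 min (ex 480, em 540 nm). Normalized to cAMP control.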
EPAC1 antag: antagonists of human EPAC1; O95398; EPAC1 GEF assay, Rap1b-BODIPY-GDP exchange fluorescence; Potency, µM (doses to about 115 µM), for inactives: at the highest dose activity change, negative = inhibition, hits mostly inhibitors; actives 0.14% (n = 360,000); AID 720709;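 note: plate controls were vehicle for no effect and positive control for full effect; nearly all actives have a fitted effect of over 50% in size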
Target sequence (O95398 whole entry, looked up): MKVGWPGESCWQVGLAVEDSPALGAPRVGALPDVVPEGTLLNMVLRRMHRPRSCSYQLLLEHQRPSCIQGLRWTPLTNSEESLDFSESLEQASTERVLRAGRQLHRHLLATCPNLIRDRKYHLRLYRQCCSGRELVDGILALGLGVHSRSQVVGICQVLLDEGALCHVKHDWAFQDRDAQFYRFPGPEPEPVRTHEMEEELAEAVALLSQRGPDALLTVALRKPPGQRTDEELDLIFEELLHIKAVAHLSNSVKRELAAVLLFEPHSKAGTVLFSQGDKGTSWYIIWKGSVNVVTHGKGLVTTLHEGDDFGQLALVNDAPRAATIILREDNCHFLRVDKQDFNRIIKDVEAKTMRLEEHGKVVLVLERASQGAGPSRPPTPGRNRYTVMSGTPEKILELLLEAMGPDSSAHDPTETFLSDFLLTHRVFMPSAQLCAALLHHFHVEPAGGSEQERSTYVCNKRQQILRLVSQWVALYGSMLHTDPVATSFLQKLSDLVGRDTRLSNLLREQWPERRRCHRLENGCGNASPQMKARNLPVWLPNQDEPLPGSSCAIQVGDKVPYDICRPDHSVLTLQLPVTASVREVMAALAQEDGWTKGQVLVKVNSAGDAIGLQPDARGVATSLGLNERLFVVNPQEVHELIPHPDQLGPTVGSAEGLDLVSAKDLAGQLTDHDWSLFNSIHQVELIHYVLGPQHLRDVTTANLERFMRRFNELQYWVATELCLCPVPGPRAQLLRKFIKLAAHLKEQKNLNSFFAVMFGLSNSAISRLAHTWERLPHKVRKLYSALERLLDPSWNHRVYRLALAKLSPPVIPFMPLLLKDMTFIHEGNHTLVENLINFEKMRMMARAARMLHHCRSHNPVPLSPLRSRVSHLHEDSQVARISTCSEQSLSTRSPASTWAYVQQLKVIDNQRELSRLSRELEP
EPAC2 antag: EPAC2 (human) antagonism; EPAC2 GEF exchange of Rap1B-BODIPY-GDP, fluorescence; actives 0.18% (n = 360,000); Potency, µM (titrated, usually from 114 µM), for the others: at the highest dose activity, negative = inhibition, usual class: inhibitors; AID 720708; Q8WZA2; note: % is set by controls: 0 for no effect and ±100 for the full control effect; nearly all actives have a fitted effect of over 45% in size
B2AR arrestin: recruits beta-arrestin to the human beta2-adrenergic receptor; P07550; beta-arrestin recruitment to beta2AR, cell-based reporter; Potency, µM (top dose mostly 46.1 µM), for the others: at the top dose activation, usual class: activators; actives 0.02% (n = 330,000);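 note: 0% = DMSO controls and full agonism = EC100 isoproterenol or metaproterenol; nearly all actives have a fitted effect of over 65% in size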
EPAC1 ag: agonists of human EPAC1. O95398. EPAC1 agonist qHTS, biochemical assay; response scale: 100% = response to 6.5 mM cAMP. actives 0.073% (n = 360,000). AID 720707. Potency, µM (series often up to 154 µM), for inactives: top-dose activation, actives largely listed as activators; note: nearly all actives have a fitted effect of over 60% in size
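Fluorescent GDP-exchange assay: 100 nM EPAC1 with 250 nM Rap1B preloaded with BODIPY-GDP and 50 uM GDP; compounds tested as concentration series, 5 min at room temperature, then read every 5 min for 30 min (ex 480/em 540 nm); normalized to 6.5 mM cAMP.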
* hit, by the source's call; i = inactive; ? = inconclusive; . = no result given. Shown are actives, neighbours in structure and some others; about 0.4% of the full set was active somewhere. Calls come from the whole dose curve; as a rule, active = well fitted curve in the direction sought with a large enough effect; inconclusive = small, poorly fitted or top-dose-only effect, or another doubt; inactive = no such curve, though single readings can be large; an effect the other way counts as inactive or inconclusive. Potency is the fitted concentration of half-maximal effect.

SMILES | EPAC2 agonist | EPAC1 antag | EPAC2 antag | B2AR arrestin | EPAC1 ag
Cc1[nH]c(=O)nc(SCc2cccc(Cl)c2)c1C#N | -4% | ? | -1% | 0% | -1%
CCc1ccc2c(c1)NC(=O)C2(C)Cc1ccc(F)cc1 (stereo unspecified) | -4% | -8% | 45µM* | . | -17%
CC(=O)Oc1ccc2c(c1)O/C(=C\c1ccncc1)C2=O | ? | 57% | 81% | 0% | 89µM*
Cn1c(=O)c(N)c2c3c(c(Br)ccc31)C(=O)c1ccccc1-2 | ? | 31% | 30% | -1% | 112µM*
COc1cccc(OC)c1OC(=O)/C=C/c1ccc(C)o1 | 14% | -13% | 56µM* | -1% | 2%
CC1CCC(C(O)(C(=O)O)C2CCCCC2)CC1C (stereo unspecified) | -9% | 6% | -3% | . | 6%
COc1ccc(C(=O)Oc2c(CN3CCOCC3)cc(Cl)c3cccnc23)cc1OC | 10% | 3% | 4% | . | 9%
O=C(N/N=C/c1ccc(OC(=O)c2ccccc2Cl)cc1)c1cc(O)cc(O)c1 | 24% | 71µM* | -19% | 4% | -4%
Cn1c(N)c(C(=O)COC(=O)/C=C/c2cccc(Cl)c2)c(=O)n(C)c1=O | -3% | 1% | 6% | 0% | 5%
N#Cc1c(-c2ccccc2)nc(SCc2cccc(Cl)c2)[nH]c1=O | -11% | ? | 89µM* | 0% | -5%
COc1ccccc1C=C1SC(=S)NC1=O | 6% | ? | -23% | . | -7%
C=CCSc1nc(-c2ccc(OC)cc2)c(C#N)c(=O)n1CC=C | -3% | -7% | 40µM* | -1% | -4%
CC(C)N(C(=S)Nc1ccc(S(=O)(=O)N2CCOCC2)cc1)c1ccccc1 | 13% | -26% | 0% | 0% | 3%
CN1CCN(Cc2cc(COCc3ccccc3)c3cccnc3c2O)CC1 | -5% | -5% | 5% | 2.5µM* | -4%
Cc1c(C)c2c(C)nn(-c3ccccc3)c2[nH]c1=O | -2% | -8% | 8% | 0% | -8%
CC(=O)Nc1ccc(Nc2c3c4c(cccc4n(C)c2=O)C(=O)c2ccccc2-3)cc1 | 112µM* | 35% | 11% | -2% | ?
CCCCCC1CCC(c2n[nH]c(=S)n2C)CC1 (stereo unspecified) | -16% | 10% | -1% | 4µM* | -10%
Cc1ccc(C)c(S(=O)(=O)/N=C(/Nc2ccccc2)c2ccccc2)c1 | 6% | 0% | -12% | 2% | 3%
CC1=C/C(=C(\c2cc(C)c(O)c(Br)c2)c2ccccc2S(=O)(=O)O)C=C(Br)C1=O | -14% | ? | 40µM* | 0% | -15%
COc1ccc(C2=CC(=O)C[C@H](CN3C(=O)c4ccccc4C3=O)N(C(=O)OC(C)(C)C)O2)cc1 | -6% | -9% | ? | . | -2%
O=C1C(=Cc2cn(-c3ccccc3)nc2-c2ccc(OCc3ccccc3)cc2)SC(=S)N1CCS(=O)(=O)O | -6% | ? | ? | . | -1%
COC(=O)CC1(c2ccccc2)C(=O)c2ccccc2C1=O | 12% | -7% | -4% | 0% | 8%
COc1ccc(S(=O)(=O)N2CCN(CC(=O)Nc3c(C)n[nH]c3C)CC2)cc1OC | 8% | -6% | -1% | 0% | -10%
C[C@@H](c1ccccc1)N1C[C@@H](COCc2ccccc2)Oc2cc(N3CCC[C@H]3CO)ccc2S1(=O)=O | 9% | -7% | -6% | . | 5%
COc1ccc(C(NC(=O)c2cc(OC)ccc2OC)c2ccccc2)cc1 (stereo unspecified) | 11% | -24% | 45µM* | 3% | 12%
SMILES | EPAC2 agonist | EPAC1 antag | EPAC2 antag | B2AR arrestin | EPAC1 ag
O=C(CSc1nc2nc(-c3cccs3)cc(C(F)(F)F)c2c(=O)[nH]1)Nc1ccc(F)c(F)c1 | -8% | 79µM* | -22% | 0% | -10%
Cc1ccc(S(=O)(=O)N2CCCN(C(=O)c3ccc(-n4cccn4)cc3)CC2)cc1 | 5% | -4% | 1% | 1% | 1%
COc1ccc(OC)c(C2SCCN2S(C)(=O)=O)c1 (stereo unspecified) | 9% | -1% | 2% | -2% | 9%
Cc1ccc(-c2nn(-c3ccccc3)cc2C=C2SC(=S)N(CCS(=O)(=O)O)C2=O)cc1 | 1% | 7.9µM* | 45µM* | . | -12%
O=S(=O)(c1cc(O)ccc1O)c1cccc2c(S(=O)(=O)c3cc(O)ccc3O)cccc12 | 0% | 79µM* | 4% | 0% | 8%
COc1cc(C(=O)Nc2ccccc2-c2nnn(CC(N)=O)n2)cc(OC)c1OC | -3% | 6% | 0% | 0% | -2%
Cc1cc(C(=O)CCC(=O)Nc2ccc(C(N)=O)cc2)c(C)s1 | 5% | -8% | -7% | . | 16%
O=C1NN(c2ccccc2)C(=O)/C1=C\c1ccc(-c2cc([N+](=O)[O-])ccc2O)o1 | -23% | -4% | 79µM* | -1% | -6%
O=C1C=C(c2c(O)ccc3ccccc23)c2ccccc2C1=O | 29% | 35µM* | ? | . | 15%
O=C1/C(=C/C=C/c2ccco2)SC(=S)N1c1ccc(O)cc1 | 10% | ? | 23% | 0% | 15%
O=C(Oc1cccc([N+](=O)[O-])c1)c1ccc2c(=O)n3c(nc2c1)CCC3 | 5% | -8% | -12% | 0% | 0%
CCOC(=O)C1=C(C)N=c2s/c(=C/c3ccc(OCC(=O)O)cc3)c(=O)n2C1c1cc(OC)c(OC)c(OC)c1 (stereo unspecified) | -59% | ? | 22% | 0% | 3%
CS(=O)(=O)c1ccc2c(c1)sc1nc(=O)c(/C=C3/C=CC(=O)C(O)=C3)c(N)n12 | 1% | 50µM* | 0% | 0% | -5%
OCCN(CCO)c1nc(N2CCCCC2)c2nc(N(CCO)CCO)nc(N3CCCCC3)c2n1 | 112µM* | 190% | 185% | -1% | 100µM*
O=C(NC1(O)C(=O)c2ccccc2C1=O)c1ccccc1 | 12% | ? | ? | 0% | -4%
CC1=CC(C)(C)N(C(=O)c2ccc(F)cc2)c2cc3c(cc21)OCO3 | 10% | -20% | 50µM* | 0% | 11%
COC(=O)c1cc(C)nc2c1C(=O)C(=O)C=C2N1CCOCC1 | ? | 3.5µM* | ? | 0% | -9%
CC(C)C(C(=O)O)N1C(=O)/C(=C/C=C/c2ccco2)SC1=S (stereo unspecified) | 1% | 56µM* | -18% | -1% | 9%
O=C(N/N=C/c1cc(Br)c(O)c(Br)c1)c1cc2c(ccc3ccccc32)o1 | 8% | 28µM* | -14% | 0% | -4%
COc1ccc(NC(=O)C/C(C)=N/NC(=O)c2cnccn2)cc1 | -6% | 15% | 5% | -1% | -6%
CC(=O)NNC(=O)c1sc(=S)n2c1[nH]c(=O)c1sccc12 | -2% | ? | ? | 0% | -16%
Cc1ccc(S(=O)(=O)N2[C@@H](c3cccc(Cl)c3)C(C(=O)O)=CC[C@H]2c2ccc(C(C)C)cc2)cc1 | -9% | 56µM* | -28% | 0% | -16%
CCCCCCCCCCCCN1[C@@H](CC(=O)O)c2cc(F)ccc2S1(=O)=O | -22% | 79µM* | ? | . | -40%
N#Cc1ccccc1S(=O)(=O)N1CCN(CC(=O)NCC2(N3CCOCC3)CCCCC2)CC1 | 1% | -9% | 0% | 0% | -3%
